{
  "source": "PubChem BioAssay AID602143",
  "about": "(Vanderbilt Specialized Chemistry Center, 2011)",
  "note": "Activity calls are given as the source filed them. Rule as the data show it: active = remaining activity below about 50%; inactive = the rest.",
  "data": [
    {"target": "Phospholipase D2 (Homo sapiens) (UniProt O14939)", "assay": "cellular phospholipase D2 activity inhibition – cell-based, HEK293, single concentration (AID 602143);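 also: tested at 200 nM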", "conditions": "HEK293 cellular PLD2 activity, percent of control; stronger effect = lower value", "values": [
      {"smiles": "O=C(NCCN1CCC2(CC1)CNc1ccccc12)c1cnc2ccccc2c1", "remaining activity": "90% (inactive)"},
      {"smiles": "O=C(NCCN1CC=C(n2c(=O)[nH]c3ccccc32)CC1)C1CC1c1ccccc1", "note": "(stereo not drawn)", "remaining activity": "28.2% (active)"},
      {"smiles": "Cc1cc(C)c(S(=O)(=O)NCCN2CCC(n3c(=O)[nH]c4ccccc43)CC2)c(C)c1", "remaining activity": "98.8% (inactive)"},
      {"smiles": "O=c1[nH]c2ccccc2n1C1CCN(CCNC(=S)Nc2ccccn2)CC1", "remaining activity": "72.7% (inactive)"},
      {"smiles": "O=C(NCCN1CCC(n2c(=O)[nH]c3ccccc32)CC1)c1cccc(F)n1", "remaining activity": "74.5% (inactive)"},
      {"smiles": "O=C(NCCN1CCC(n2c(=O)[nH]c3ccccc32)CC1)c1cc2ccc3ccccc3c2c2ccccc12", "remaining activity": "109% (inactive)"},
      {"smiles": "O=C(NCCN1CCN(c2ccncc2)CC1)c1ccc(Cl)cc1", "remaining activity": "116% (inactive)"},
      {"smiles": "C[C@@H](CN1CCC(n2c(=O)[nH]c3ccccc32)CC1)NC(=O)c1ccc(C(F)(F)F)cc1", "remaining activity": "76.2% (inactive)"},
      {"smiles": "O=C(NCCN1CCC(n2c(=O)[nH]c3ccccc32)CC1)NCc1cccc(F)c1", "remaining activity": "101% (inactive)"},
      {"smiles": "C[C@@H](CN1CCC(n2c(=O)[nH]c3cc(Br)ccc32)CC1)NC(=O)c1ccc(F)cc1", "remaining activity": "80.4% (inactive)"},
      {"smiles": "O=C(NCCN1CCC(n2c(=O)[nH]c3ccccc32)CC1)c1cc(-c2ccccc2)no1", "remaining activity": "50.8% (inactive)"},
      {"smiles": "O=C(NCCN1CCC(n2c(=O)n(C(=O)c3ccc(Cl)cc3)c3ccccc32)CC1)c1ccc(Cl)cc1", "remaining activity": "64.5% (inactive)"},
      {"smiles": "Cn1c(=O)n(C2CCN(CCNC(=O)[C@H]3C[C@@H]3c3ccccc3)CC2)c2ccccc21", "remaining activity": "78.4% (inactive)"}
    ]}
  ]
}
